Records with an inconclusive call do not appear. Where a call stands in place of a potency, no number is given. Values without a mark were called inactive. Active and inactive are the calls of the source. Unless noted, the call rests on the fitted dose curve; in most records, active means well fitted curve in the direction sought with a large enough effect in the repeat runs; inconclusive means weak or mixed curves; inactive means no such curve, though single readings can be large; an effect the other way counts as inactive or inconclusive.
Legend:
[1] = qHTS assay to identify small molecule agonists of the vitamin D receptor (VDR) signaling pathway - cell viability counter screen (AID 743224); further: series mostly up to about 63 µM; nearly all actives have a fitted effect of over 50% in size
Procedure, shortened: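 Viability is measured in the same wells as the VDR-bla reporter assay: after 16 h compound treatment and 2 h substrate loading, CellTiter-Glo is added and luminescence read 30 min later.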

[2] = qHTS assay to identify small molecule antagonists of the vitamin D receptor (VDR) signaling pathway - cell viability counter screen (AID 743225); further: nearly all actives have a fitted effect of over 50% in size
Procedure, shortened: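 HEK293T VDR-bla; cpd + 1a,25-(OH)2D3 3 nM final, 16 h 37C/5% CO2; B/G FRET substrate 2 h RT; then CellTiter-Glo 30 min RT, luminescence.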

[3] = qHTS assay to identify small molecule agonists of the NFkB signaling pathway (AID 1159509; active means well fitted curve in the direction sought with a large enough effect in the signal ratio in the repeat runs, not every such curve was filed as active; the % refers to the signal ratio; further: series mostly up to about 61 µM)
Procedure, shortened: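 NFkB-bla ME-180 cells with a beta-lactamase reporter under an NF-kB response element were plated overnight, treated with compounds in DMSO for 5 hr at 37 C, then loaded with FRET substrate for 1.5 hr at room temperature.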

[4] = qHTS assay to identify small molecule agonists of the NFkB signaling pathway - cell viability counter screen (AID 1159515; calls by dose curve; further: series mostly up to about 61 µM; nearly all actives have a fitted effect of over 55% in size)
Procedure, shortened: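 Multiplexed viability readout: after the 5 hr compound exposure and 1.5 hr FRET substrate step, CellTiter-Glo reagent went into the same NFkB-bla ME-180 wells; ATP luminescence was measured after 30 min at room temperature.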

[5] = qHTS assay to identify small molecule agonists of the endoplasmic reticulum stress response signaling pathway (AID 1159516; active means well fitted activation curve with a large enough effect in the signal ratio in the repeat runs, not every such curve was filed as active; the % refers to the signal ratio)
Procedure, shortened: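 Tox21 10K library screened in quantitative HTS format on ESRE-bla HeLa cells, a beta-lactamase reporter under ER stress response element control; 5 hr treatment, FRET read.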

[6] = qHTS assay to identify small molecule agonists of the endoplasmic reticulum stress response signaling pathway - cell viability counter screen (AID 1159517; calls by dose curve; further: series mostly up to about 61 µM; nearly all actives have a fitted effect of over 50% in size)
Procedure, shortened: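 Luminescence readout: CellTiter-Glo, 30 min RT, same wells as the ESRE-bla reporter read. HeLa ESRE-bla, 1,500 cells/well, o/n 37 C; cpd 5 hr 37 C/5% CO2.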

[7] = qHTS assay to identify small molecule antagonists of the retinoid-related orphan receptor gamma (ROR-gamma) signaling pathway - cell viability counter screen (AID 1159520); further: nearly all actives have a fitted effect of over 50% in size
Procedure, shortened: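 Tet-on ROR gamma CHO cells (1,000/well) were plated 4 hr, given compounds in DMSO for 2 hr at 37 C, then induced with 1 uM final doxycycline for 16 hr. Viability was read as ATP by CellTiter-Glo luminescence after 30 min.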

[8] = target: Nuclear receptor ROR-gamma (Homo sapiens) (UniProt P51449); test: qHTS assay to identify small molecule antagonists of the retinoid-related orphan receptor gamma (ROR-gamma) signaling pathway (AID 1159521; further: nearly all actives have a fitted effect of over 50% in size; further: potency means the concentration at half of the fitted maximal effect)
Procedure, shortened: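 Cells were plated, rested 4 h at 37 C, exposed to compounds for 2 h, then given 1 uM final doxycycline hyclate to induce RORγ expression. After 16 h, ONE-Glo luminescence from the ROR response element reporter was measured.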

[9] = qHTS assay to identify small molecule agonists of the AP-1 signaling pathway - cell viability counter screen (AID 1159525; calls by dose curve; further: nearly all actives have a fitted effect of over 55% in size)
Procedure, shortened: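 ME-180 AP-1-bla, 2500 cells/well, Opti-MEM + 0.5% dialyzed FBS; overnight 37 °C; cpd 15-pt titration, 5 h 37 °C; CellTiter-Glo 30 min RT; luminescence read; normalised to TOAB and DMSO controls.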

[10] = qHTS assay to identify small molecule agonists of the AP-1 signaling pathway (AID 1159526; calls by dose curve)
[11] = qHTS assay to identify small molecule agonists of the RXR signaling pathway - cell viability counter screen (AID 1159529); further: nearly all actives have a fitted effect of over 50% in size; further: potency means the concentration at half of the fitted maximal effect
Procedure, shortened: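 Steps: seed RXR-alpha-UAS-bla HEK 293T cells in assay medium containing 2% charcoal-stripped FBS; incubate 5 hr; add compounds in DMSO; incubate 16 hr at 37 C; after the bla read, add CellTiter-Glo and read luminescence at 30 min.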

[12] = qHTS assay to identify small molecule antagonists of the retinoid acid receptor (RAR) signaling pathway - cell viability counter screen (AID 1159551); further: nearly all actives have a fitted effect of over 35% in size
Procedure, shortened: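 Cytotoxicity counter screen in C3RL4 cells: 6 h compound exposure with 1 uM retinol (final), viability from cellular ATP by luminescence.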

[13] = qHTS assay to identify small molecule antagonists of the retinoic acid receptor (RAR) signaling pathway (AID 1159552; further: nearly all actives have a fitted effect of over 50% in size)
Procedure, shortened: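 Retinol at 1 uM final stimulated RARE-luciferase expression in C3RL4 cells exposed to test compounds for 6 hr at 37 C. Reduced luminescence, read 30 min after detection reagent, indicated pathway antagonism.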

[14] = qHTS assay to identify small molecule agonists of the retinoic acid receptor (RAR) signaling pathway (AID 1159553)
Procedure, shortened: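 Agonist activity was scored in C3RL4 cells bearing a retinoic acid response element luciferase construct. Cells were treated with compounds for 6 hr at 37 C, and luciferase signal was measured as luminescence.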

[15] = qHTS assay to identify small molecule antagonists of the estrogen related receptor (ERR) signaling pathway (AID 1224819)
Procedure, shortened: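 Compounds dissolved in DMSO were pin-transferred onto ERR cells that had been plated 6 h earlier, and cells were then incubated 18 h at 37 C; signal was luciferase luminescence via One-Glo.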

[16] = qHTS assay to identify small molecule agonists of the estrogen related receptor (ERR) signaling pathway (AID 1224820)
Procedure, shortened: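 ERR reporter cells (NTP line) plated 2,000/well, incubated 6 h at 37 C/5% CO2, then pinned with compounds in DMSO and held 18 h at 37 C. One-Glo added; luminescence read after 30 min at room temperature.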

[17] = system: estrogen-related receptor alpha (ERRalpha) with PGC-1alpha coactivator, human; test: qHTS assay to identify small molecule antagonists of the estrogen related receptor signaling pathway with the pleiotropic PPARgamma coactivator (PGC) (AID 1224821; calls by dose curve)
Procedure, shortened: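 Cells engineered for PGC/ERR signalling (line from NTP) were plated 6 h at 37 C/5% CO2, then exposed to DMSO-dissolved compound for 18 h at 37 C. Luciferase activity was read by One-Glo luminescence after 30 min at room temperature.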

[18] = target: Retinoic acid receptor RXR-alpha (Homo sapiens) (UniProt P19793); test: qHTS assay to identify small molecule agonists of the RXR signaling pathway (AID 1159527; calls by dose curve; further: nearly all actives have a fitted effect of over 35% in size)
Procedure, shortened: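 Cells plated at 2,000/well, rested 5 hr at 37 C, pin-dosed with DMSO compound solutions, incubated 16 hr, then loaded with B/G FRET substrate for 2 hr at RT before dual-emission fluorescence reading.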

Chain of Retinoic acid receptor RXR-alpha (Homo sapiens) (P19793 whole entry, looked up): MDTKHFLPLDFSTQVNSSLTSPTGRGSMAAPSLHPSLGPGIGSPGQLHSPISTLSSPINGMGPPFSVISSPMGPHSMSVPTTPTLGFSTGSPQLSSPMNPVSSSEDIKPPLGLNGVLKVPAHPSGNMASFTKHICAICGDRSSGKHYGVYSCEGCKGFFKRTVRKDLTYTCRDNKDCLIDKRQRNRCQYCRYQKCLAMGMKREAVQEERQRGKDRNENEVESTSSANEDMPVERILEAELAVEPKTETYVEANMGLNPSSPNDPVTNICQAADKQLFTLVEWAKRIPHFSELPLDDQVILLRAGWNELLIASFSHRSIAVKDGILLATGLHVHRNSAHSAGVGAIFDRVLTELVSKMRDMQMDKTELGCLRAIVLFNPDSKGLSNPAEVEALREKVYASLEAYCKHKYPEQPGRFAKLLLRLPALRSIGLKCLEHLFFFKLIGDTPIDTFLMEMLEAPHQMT

Row | SMILES | outcome [1] | outcome [2] | outcome [3] | outcome [4] | outcome [5] | outcome [6] | Potency [7] | Potency [8] | outcome [9] | Potency [10] | Potency [11] | outcome [12] | outcome [13] | Potency [14] | Potency [15] | outcome [16] | outcome [17] | outcome [18]
1 | CCCCCO | inactive | inactive | inactive | inactive | inactive | inactive | inactive | inactive | inactive | inactive | inactive | inactive |  |  |  |  |  | 
2 | O=C(OCCN1CCOCC1)c1cccnc1Nc1cccc(C(F)(F)F)c1 | inactive | inactive | inactive | inactive | inactive | inactive | inactive | inactive | inactive | inactive | inactive | inactive |  |  |  |  |  | 
3 | CO[C@@H]1COCC[C@@H]1N[C@@H]1CC[C@@](C(=O)N2CCc3ncc(C(F)(F)F)cc3C2)(C(C)C)C1 | inactive |  | inactive | inactive | inactive | inactive | inactive | inactive | inactive | inactive | inactive |  |  |  |  |  |  | 
4 | CCCN(C1CCN(C(=O)C2CCNCC2)CC1)[C@@H]1CCc2ccc(OC)cc2C1 | inactive |  | inactive | inactive | inactive | inactive | inactive | inactive | inactive | inactive | inactive |  | inactive | inactive |  |  |  | 
5 | CC1(C)C(=O)NC(=O)N1CO | inactive |  | inactive | inactive | inactive | inactive | inactive | inactive | inactive | inactive | inactive | inactive |  |  |  |  |  | 
6 | O=C(O)c1ccc2cc(O)ccc2c1 | inactive | inactive | inactive | inactive | inactive | inactive | inactive | inactive | inactive | inactive | inactive | inactive | inactive |  |  |  |  | 
7 | C1CCN(CN2CCCCC2)CC1 | inactive | inactive | inactive | inactive | inactive | inactive | inactive | inactive | inactive | inactive | inactive | inactive |  |  |  |  |  | 
8 | CCCCCCCCCCCC(=O)OCC | inactive | inactive | inactive | inactive | inactive | inactive | inactive | inactive | inactive | inactive | inactive |  | inactive |  |  |  |  | 
9 | Nc1cccc2c(=O)[nH][nH]c(=O)c12 | inactive |  | inactive | inactive | inactive | inactive | inactive | inactive | inactive | inactive | 5.52 µM (active) | inactive |  | inactive |  |  |  | 
10 | O=C(O)c1cc(C(=O)O)c(C(=O)O)cc1C(=O)O | inactive |  | inactive | inactive | inactive | inactive | inactive | inactive | inactive | inactive | inactive |  | inactive |  |  |  |  | 
11 | CCCC1CCCC(=O)O1 (configuration not stated) | inactive |  | inactive | inactive | inactive | inactive | inactive | inactive | inactive | inactive | inactive |  | inactive | inactive |  |  |  | 
12 | C=CC(C)CCC=C(C)C (configuration not stated) |  | inactive | inactive | inactive | inactive | inactive | inactive | inactive | inactive | inactive | inactive | inactive |  | inactive |  |  |  | 
13 | CC(C)=CCCC(C)C=O (configuration not stated) |  |  | inactive | inactive | inactive | inactive | inactive | inactive | inactive | inactive | inactive |  | inactive | inactive |  |  |  | 
14 | CCCC1CCOC(C)S1 (configuration not stated) |  | inactive | inactive | inactive | inactive | inactive | inactive | inactive | inactive | inactive | inactive | inactive |  |  |  |  |  | 
15 | CCCCCC1CCC(=O)O1 (configuration not stated) | inactive |  | inactive | inactive | inactive | inactive | inactive | inactive | inactive | inactive | inactive | inactive |  |  |  |  |  | 
16 | CCC(C(=O)O)c1ccc(N2Cc3ccccc3C2=O)cc1 (configuration not stated) |  | inactive | inactive | inactive | inactive | inactive | inactive | inactive | inactive | inactive | inactive | inactive | inactive |  |  |  |  | 
17 | COc1cc(CNC(=O)CCCC/C=C/C(C)C)ccc1O | inactive | inactive | inactive | inactive | inactive | inactive | inactive | inactive | inactive | inactive | inactive | inactive | inactive |  |  |  |  | 
18 | CC1=C(C)C(=O)C(CCCCC#CCCCC#CCO)=C(C)C1=O | inactive | inactive | inactive | inactive | inactive | inactive | inactive | 29.8 µM (active) | inactive | inactive |  |  | inactive |  | 12.8 µM (active) | inactive | inactive | 
19 | Cc1nc(C)c(C)nc1C | inactive | inactive | inactive | inactive | inactive | inactive | inactive | inactive | inactive | inactive | inactive |  |  |  |  |  |  | 
20 | COc1cccc([C@H](O)C2CCN(CCc3ccc(F)cc3)CC2)c1OC | inactive | inactive | inactive | inactive | inactive | inactive | inactive | inactive | inactive | inactive |  | inactive | inactive | inactive |  |  |  | 
21 | O=Cc1ccc([N+](=O)[O-])cc1 | inactive | inactive | inactive | inactive | inactive | inactive | inactive | inactive | inactive |  | inactive | inactive | inactive |  |  |  |  | inactive
22 | CC(CC(C#N)(c1ccccc1)C(C)C)N(C)C (configuration not stated) |  | inactive | inactive | inactive | inactive | inactive | inactive | inactive | inactive |  | inactive | inactive | inactive |  |  |  |  | inactive
